Among the data in PubChem BioAssay are outcome values, retold here.

The source made the active and inactive calls. No rule for the calls is given here.

The target in the assay is Protein kinase 7 (PK7), Plasmodium falciparum 3D7 (PF3D7_0213400) (UniProt Q7YTF7). Kind of assay: inhibition of Plasmodium PK7 catalytic activity – biochemical, TCAMS antimalarial set, Kinase-Glo luminescence (AID 1159587). Conditions: recombinant PfPK7, Kinase-Glo ATP depletion luminescence.
Chain of Protein kinase 7 (PK7), Plasmodium falciparum 3D7 (PF3D7_0213400) (Q7YTF7 1-343): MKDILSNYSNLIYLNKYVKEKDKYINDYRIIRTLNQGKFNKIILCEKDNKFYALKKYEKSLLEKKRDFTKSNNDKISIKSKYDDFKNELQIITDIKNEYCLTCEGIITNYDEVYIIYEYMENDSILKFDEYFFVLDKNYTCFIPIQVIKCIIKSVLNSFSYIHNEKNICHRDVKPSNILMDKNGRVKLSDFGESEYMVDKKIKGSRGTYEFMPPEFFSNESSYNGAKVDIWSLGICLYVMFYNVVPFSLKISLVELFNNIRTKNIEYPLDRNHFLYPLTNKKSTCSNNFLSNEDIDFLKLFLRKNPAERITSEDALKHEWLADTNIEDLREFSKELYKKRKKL
`CC(C)Nc1nc(NCCc2cnc[nH]2)nc(Nc2ccc(Oc3ccccc3)cc2)n1`: the result was inactive.
`CN(C)CCCNCc1ccc(-c2ccc(F)c(Cl)c2)o1`: the outcome was inactive.
Turning to `COc1ccccc1Cc1nc2ccccc2nc1SCC(=O)Nc1cccc(C(F)(F)F)c1`, the outcome was inactive.
Regarding `CN1CCC(N2CCN(Cc3ccc(-c4ccc(-c5nc6ccccc6[nH]5)s4)cc3)CC2)CC1`, the outcome was inactive.
On to `Cn1cnc2c(Nc3ccncc3)nc(-c3ccc(OC(F)(F)F)cc3)nc21`, for which the outcome was inactive.
For the compound `CCc1cn2c3c(cc(C(=O)N[C@@H](Cc4ccccc4)[C@H](O)CNCC(C)C)cc13)N(C)S(=O)(=O)CC2`, the outcome was inactive.
Consider `O=C(/C=C/c1cccc(Cl)c1)Nc1ccc2nc(CN3CCCC3)ccc2c1`, for which the outcome was inactive.
As for `O=C(C=Cc1ccc(Cl)c(Cl)c1)NCCCCCN1CCCC(CCCNC(=O)c2sc3ccccc3c2Cl)C1` (stereo not given), the outcome was inactive.
For `CC(=O)NCCNc1nccc(N2CCc3ncnc(Nc4ccc(OCc5cccc(F)c5)c(Cl)c4)c3C2)n1` the value was “inactive”.
For the compound `Cc1c(-c2cccc(CNCCc3ccc(Cl)cc3)c2)cnc(N)c1C`, the outcome was inactive.
Take `CCCCn1c(Sc2ccc(C#N)c([N+](=O)[O-])c2)nnc1-c1cc(OC)cc(OC)c1`: the result was inactive.
As to `Cc1cc(N2CCN(CC3CCCCC3)CC2)nc(Nc2ccc(Br)cc2)n1`, the outcome was inactive.
With `O=c1[nH]c(NCCCNCc2cc3c(Cl)cc(Cl)cc3[nH]2)nc2ccsc12`, the result was inactive.
The result for `Cc1cccc2[nH]c(-c3ccc(-c4cccc(NC(=O)c5ccncc5)c4)cc3)nc12` reads “inactive”; that for `Clc1ccc2c(N3CCCNCC3)ccnc2c1`, “inactive”.
The result for `Cc1ccc2c(NN=Cc3cccc(Cl)c3)cc(C)nc2c1` reads “inactive”.
The result for `COc1ccc2nccc([C@@H](O)CN3CCC(NCc4ccc5c(c4)N(C)C(=O)CO5)CC3)c2c1` reads “inactive”; that for `COc1ccc(CC(=O)Nc2ccc(Nc3nc(C)cc(N4CCCC4)n3)cc2)cc1`, “inactive”; that for `CCCc1ccc(S(=O)(=O)Nc2ccc3c(c2)CCC3)cc1`, “inactive”.
Turning to `NC(=O)c1ccsc1NC(=O)CNC(c1ccc(F)cc1)c1cccs1` (stereo not given), the result was inactive.
Turning to `COc1ccc(S(=O)(=O)Nc2cc(Br)cc3c2OCCC3)cc1N1CCN(C(=O)C(Cl)(Cl)Cl)CC1`, the result was inactive.
`CN1CCN(c2ccc(Nc3c(C(N)=O)cnc4cc(-c5ccoc5)ccc34)cc2C(F)(F)F)CC1`: the outcome was inactive.
Turning to `Cc1cc(N[C@@H](CC(C)C)C(=O)NCCOc2ccccc2)nc(Nc2ccccc2)n1`, the result was inactive.
As for `COc1cc(C(=O)NC2CCN(Cc3ccccc3)CC2)ccc1-c1nc2cc(Cl)c(Cl)cc2[nH]1`, the result was inactive.
For `CN(CCN)Cc1cccc(-c2ccc(-c3nc4ccc(C(F)(F)F)cc4[nH]3)s2)c1`, the result was inactive.
Turning to `CCc1c[nH]c2c(N3CCCC3=O)cc(C(=O)N[C@@H](Cc3ccccc3)[C@H](O)CNC(C)(C)c3cccc(C(F)(F)F)c3)cc12`, the outcome was inactive.
Consider `CC(=O)Nc1cccc(C(=O)Nc2nc3ccc(-c4cc(=O)[nH]c(Nc5ccccc5Cl)n4)cc3[nH]2)c1`, for which the result was inactive.
Consider `Cc1nn(-c2ccccc2)c2sc(C(=O)N(CCCN(C)C)c3nc(-c4ccccc4)cs3)cc12`, for which the result was inactive.
On to `COc1ccc(CNC(=O)C2Cc3ccccc3CN2Cc2ccc3ccccc3c2)cc1` (stereo not given), for which the outcome was inactive.
For the compound `c1cc(-c2ccc(CN3CCCCC3)cc2)cc(-c2nc3ccccc3[nH]2)c1`, the outcome was inactive.
Turning to `Cn1c2c(c3ccccc31)CN(CCC1(c3ccc(Cl)c(Cl)c3)CN(C(=O)Cc3ccccc3)CCO1)CC2` (stereo not given), the result was inactive.
With `CN(C)CCCNCc1ccc(-c2ccc(C(F)(F)F)cc2)cc1`, the result was inactive.
Consider `CCCc1cc(OC)c(CC2c3cc(O)c(Cl)cc3CCN2C)cc1OC` (stereo not given), for which the outcome was inactive.
As to `c1ccc(Nc2nc(-c3ccccn3)cs2)nc1`, the outcome was inactive.
In the case of `N#Cc1ccc(NC(=O)c2ccc(Cc3ccc4c(c3)CCN(C3CCC3)CC4)cn2)cc1`, the result was inactive.
As for `Cc1cccc2[nH]c(-c3ccc(-c4cccc(CN5CCC(N)C5)c4)s3)nc12` (stereo not given), the outcome was inactive.
In the case of `COc1ccc2ncc(F)c(CCN3C[C@H](CNCc4ccc5ccccc5c4)[C@H](O)C3)c2n1`, the result was inactive.
For `Cn1nc(C(F)(F)F)c(-c2ccc(Br)cc2)c1NC(=O)Nc1ccc(F)cc1F` the value was “inactive”.
Take `CCOC(=O)N1CCN(CCCNc2c3ccccc3nc3ccccc23)CC1`: the result was inactive.
Regarding `N#Cc1ccc2c(c1)CCN(CCC1CCC(NC(=O)Nc3ccnc4ccccc34)CC1)C2` (stereo not given), the outcome was inactive.
